# JMJD2A Tudor: qHTS Assay for Inhibitors of JMJD2A-Tudor Domain. AlphaScreen JMJD2A-Tudor / H3K4me3 peptide binding. Lysine-specific demethylase 4A (Homo sapiens), O75164. Potency, µM (highest dose often 114 µM), without a hit: at the top dose activity change, negative = inhibition, actives largely listed as inhibitors. 390,000 compounds, 4.4% hits. AID 504339, 2011; also: potency is read from the fitted curve at half-maximal effect; % is scaled to controls: 0 for no effect and ±100 for the full control effect; nearly all actives have a fitted effect of over 50% in size
# CtBP-E1A blk: qHTS Assay for Inhibitors of the CtBP/E1A Interaction. AlphaScreen GST-E1A/His-CtBP binding, 1536-well; stronger effect = lower value. activity change, % (concentration not given with the values). AID 651724, 2012. 340,000 compounds, 0.49% hits; in the data active = activity change below about -65%; inconclusive = mostly about -30% to -63%; also: % is scaled to controls: 0 for no effect and ±100 for the full control effect
#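 Homogeneous bead-based format: GST-tagged E1A captured on glutathione donor beads, His-tagged CtBP on nickel acceptor beads; compounds precede bead addition by 2 h at 37 °C.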
# Six1-Eya2 blk: qHTS Assay for Inhibitors of the Six1/Eya2 Interaction; AID 651725, 2012; activity change, % (concentration not given with the values); 360,000 compounds, 0.56% hits; AlphaScreen GST-Six1/His-Eya2 binding, biochemical; stronger effect = lower value; in the data active = activity change below about -65%; inconclusive = mostly about -30% to -63%; also: % is scaled to controls: 0 for no effect and ±100 for the full control effect
#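 GST-Six1 + His-Eya2 (5X stock: 250/500 nM); Tris pH 8.0, 300 mM NaCl, 0.05% BSA, 0.02% Tween 20; GSH donor/Ni acceptor beads; 1 h 37 °C dark; AlphaScreen readout.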
# G9a inh: qHTS Assay for Inhibitors of Histone Lysine Methyltransferase G9a. Histone-lysine N-methyltransferase EHMT2 (Homo sapiens), Q96KQ7. G9a H3K9 monomethylation, AlphaScreen, 2 h. Potency, µM (series often up to 102 µM), inactives show at the top dose activity, negative = inhibition, hits mostly inhibitors. 350,000 compounds, 8.8% hits. AID 504332, 2011; also: potency is read from the fitted curve at half-maximal effect; % is scaled to controls: 0 for no effect and ±100 for the full control effect; nearly all actives have a fitted effect of over 75% in size
#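 Readings reflect AlphaScreen signal from monomethyl-H3K9 antibody detection. HMT at 20 nM; substrate b-H3K9 500 nM; cofactor SAM 20 uM; 2 h RT reaction; compounds tested as titrations in qHTS with 15 min preincubation.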
# BAZ2B block: qHTS Assay for Inhibitors of BAZ2B; Bromodomain adjacent to zinc finger domain protein 2B (Homo sapiens), Q9UIF8; AlphaScreen BAZ2B-H3K14Ac peptide displacement; Potency, µM (highest dose often 114 µM), inactives show top-dose activity change, negative = inhibition, usual class: inhibitors; 360,000 compounds, 4.4% hits; AID 504333, 2011; also: potency is read from the fitted curve at half-maximal effect; % is scaled to controls: 0 for no effect and ±100 for the full control effect; nearly all actives have a fitted effect of over 60% in size
#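 In this displacement format the biotinylated H3(5-23) peptide acetylated at Lys14 serves as ligand at 50 nM, with BAZ2B at 50 nM in PBS pH 7.4 containing 0.01% Tween-20. Donor and acceptor beads are 10 ug/mL final.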
# HP1b chromo inh: HTS for Inhibitors of HP1-beta Chromodomain Interactions with Methylated Histone Tails. Chromobox protein homolog 1 (Homo sapiens), P83916. AlphaScreen HP1-beta / biotin-H3K9me3 peptide binding. Potency, µM (top dose mostly 114 µM), without a hit: at the highest dose activity change, negative = inhibition, hits mostly inhibitors. 390,000 compounds, 0.56% hits; also: potency is read from the fitted curve at half-maximal effect; nearly all actives have a fitted effect of over 70% in size
#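 HP1-beta protein (50 nM final) preincubated 30 min at room temperature with biotinylated H3(1-18)K9me3 peptide (50 nM) in PBS pH 7.4, 0.01% Tween-20, then compound added for 30 min. AlphaScreen streptavidin donor/nickel chelate acceptor beads (10 ug/mL final), 30 min dark, luminescence read.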
# Numbers without * were called inactive; ? = inconclusive; nt = no result given; [ ] = another dose, or the depositor's remark. Only some compounds are listed: those with a hit (about 10% of all), similar ones and a draw of the others. Unless noted, calls follow the shape of the dose curve; as a rule, active = well fitted inhibition curve with a large enough effect; inconclusive = small, poorly fitted or top-dose-only effect; inactive = no such curve, though single readings can be large or run the other way.
SMILES,JMJD2A Tudor,CtBP-E1A blk,Six1-Eya2 blk,G9a inh,BAZ2B block,HP1b chromo inh
COC(=O)c1ccc(NC(=O)c2nc(S(=O)(=O)Cc3cccc(C)c3)ncc2Cl)cc1,-22%,-7,-10,2%,-17%,14%[57 µM]
Cc1ccc(C(=O)/C=C\C(=O)c2ccc(C)cc2)cc1,-19%,5,0,1.6µM*,-10%,-5%
O=C(NNS(=O)(=O)c1ccccc1[N+](=O)[O-])c1cccc(Cl)c1,28µM*,-4,3,?,-8%,23%
Cc1cc(-c2ccc(C)c(S(=O)(=O)NCc3cccs3)c2)on1,-6%,nt,nt,-5%[59 µM],5%,53%
CN(C)c1ncc(C2=C(Cl)C(=O)C(N3CCCC3)=C(Cl)C2=O)s1,11µM*,-24,?,nt,nt,-84%
CCOC(=O)c1ccc(CSC(=N)N)o1,-4%[11.4 µM],-16,2,-6%,-1%,56%
N#CC12C(N)=NC3(OCCO3)C1(C#N)C1=C(CCC1)NC2c1ccccc1 (stereo not given),-8%,-11,-5,?,0%,32%
O=C1C(=O)N(c2ccc(O)cc2)C(c2ccccc2[N+](=O)[O-])/C1=C(\O)c1ccccc1 (stereo not given),-20%,3,4,56µM*,-20%,-29%
COc1ccc2oc(=O)c(-c3cn4c(n3)sc3cc(F)ccc34)cc2c1,-15%,nt,nt,-2%[59 µM],0%,28%
Cn1c(=O)c(-c2ccccc2)nc2cnc(N3CCOCC3)nc21,nt,nt,nt,15%[0.501 µM],nt,nt
CC(C)(C)N(Cc1ccccc1)C(=O)COC(=O)C1CCN(c2ccc(C(F)(F)F)cn2)CC1,16%,15,3,?,6%,49%
Cc1nc2c(c(C)c1CCC(=O)NCc1ccc(Cl)cc1)c(=O)n(C)c(=O)n2C,-7%,nt,nt,5%[59 µM],-5%,46%
C=CCNc1nc(-c2ccccn2)nnc1-c1ccccc1,35µM*,-92*,-92*,47%,0.89µM*,46%
Cc1cc(C2=NNC(=NC3CC3)SC2)c(C)n1-c1ccccc1,?,nt,-6,28µM*,?,-14%
CCOC(=O)c1c(-c2ccccc2)oc2ccc(NS(=O)(=O)c3cc(C)c(C)cc3C)cc12,-29%,nt,nt,-5%[59 µM],-1%,38%
CCc1cccc(C)c1Nc1c(-c2ccc(N(C)C)cc2)nc2cnccn12,40µM*,nt,nt,18µM*,16µM*,?
S=C(Nc1ccccc1)N1CCn2cccc2C1c1cccnc1 (stereo not given),?,4,-3,?,-39%,-12%
CCCC1=C(C(=O)OCC)C(c2ccc(N(C)C)cc2)n2ncnc2N1 (stereo not given),?,-19,-20,45µM*,?,4%
Cc1cccc(-c2nc(C(N)=O)c3c(n2)n(-c2ccc4c(c2)OCO4)c(=O)n3C)c1,-15%,nt,nt,21%[59 µM],-16%,30%
COc1ccccc1NC(=O)C1=C(C)NC(=O)NC1c1ccccc1[N+](=O)[O-] (stereo not given),-27%,2,5,13µM*,nt,-10%
Cc1cccc(-n2c(-c3ccoc3C)n[nH]c2=S)c1,8.9µM*,-3,-3,6.3µM*,-11%,-17%
CCOC(=O)c1c(-c2cc(OC)c(OC)c(OC)c2)csc1N,nt,-1,-15,nt,nt,nt
COc1ccc(-c2onc(C)c2C)cc1S(=O)(=O)NCc1ccc(Br)cc1,-13%,nt,nt,4%[59 µM],-16%,12%
COc1cccc(CNC2CCCCCCC2)c1OC,35µM*,5,1,nt,?,-29%
CCOC(=O)c1sc(NC(=O)c2cc(-c3cccc(O)c3)on2)c(C(=O)OCC)c1C,-17%,3,4,-4%,4%,52%
SMILES,JMJD2A Tudor,CtBP-E1A blk,Six1-Eya2 blk,G9a inh,BAZ2B block,HP1b chromo inh
CC1C=CC=CC=CC=CC=CC=CC=CC(OC2OC(C)C(O)C(N)C2O)CC2OC(O)(CC(O)CC(O)C(O)CCC(O)CC(O)CC(=O)OC(C)C(C)C1O)CC(O)C2C(=O)O (stereo not given),11µM*,0,-75*,nt,nt,13%
CCCN(CCC)C(=O)C1CCN(c2cc(C)nc3c(-c4ccc(Cl)cc4)c(C)nn23)CC1,31%,nt,nt,24%[59 µM],14%,95%
CCOC(=O)c1c(NC(=S)Nc2ccc(OCC)cc2)sc2c1CCN(C)C2,-17%,-15,-11,50µM*,?,-10%
O=C(O)c1nn(Cc2ncc(-c3cccc(Cl)c3)o2)c(=O)c2ccccc12,-30%,19,12,40µM*,-20%,?
COc1cccc(CN2CCN(C(=O)Nc3ccc([N+](=O)[O-])cc3)CC2)c1,-18%,-18,-4,nt,-12%,14%
COCC(C)NC(=O)C1=CC(c2ccc3c(c2)OCO3)=NS(=O)(=O)N1C (stereo not given),-13%,nt,nt,-26%[59 µM],-11%,25%
O=C(O)CCc1ccc(-c2cccs2)n1CC1CCCO1 (stereo not given),?,-5,3,18µM*,-33%,-2%
CCS(=O)(=O)c1ccc2c(c1)N(S(=O)(=O)c1ccc(OC)cc1)CC(C(=O)O)O2 (stereo not given),-14%,5,3,65%[59 µM],-36%[57.1 µM],34%
CC(=O)c1ccc(NC(=O)CSc2nnc3ccc(-c4ccc(Br)cc4)nn23)cc1,-4%,nt,nt,11%[59 µM],2%,-4%
Cc1noc(-c2ccccc2OCC(=O)Nc2cccc([N+](=O)[O-])c2)n1,50µM*,nt,nt,?,?,-21%
CCOc1ccccc1NC(=O)/C=C/c1ccc(S(=O)(=O)N2CCOCC2)cc1,-20%,-22,-2,50µM*,-4%,9%
Cc1cc(C)cc(NC(=O)c2ccc([N+](=O)[O-])o2)c1,?,-28,-25,?,?,4%
Cc1ccc(Nc2nc(C(=O)N3CCC(C(=O)N4CCN(C)CC4)CC3)cs2)cc1,?,-8,1,50µM*,-7%,22%
COc1ccc(CNc2ncnc3cc(OC)c(OC)cc23)cc1,-21%[11.4 µM],-11,-24,40µM*,12%,55%
CN(C)c1ccc(N=Nc2nccs2)cc1,nt,?,-83*,nt,nt,nt

# Assay outcomes from PubChem BioAssay.
